# Experimental data published in PubChem BioAssay (Tox21).
# Values without a mark were called inactive. Results filed as inconclusive are left out. Where a call stands in place of a potency, no number is given. Activity calls are given as the source filed them. Unless noted, calls come from the whole dose curve; as a rule, active = well fitted curve in the direction sought with a large enough effect in the repeat runs; inconclusive = weak or mixed curves; inactive = no such curve, though single readings can be large; an effect the other way counts as inactive or inconclusive.
# What was measured:
# [1] = qHTS assay for small molecules that induce genotoxicity in human embryonic kidney cells expressing luciferase-tagged ATAD5 (AID 651632); note: nearly all actives have a fitted effect of over 15% in size
# Summary of the method: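 Luminescence read-out: after 16 hr compound exposure at 37C, ATAD5-luciferase HEK293T cells received Amplite, 30 min RT, then CCD imaging. A rise in signal marks genotoxic stress.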
# [2] = qHTS assay for small molecule agonists of the p53 signaling pathway - cell viability (AID 651633; calls by dose curve;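 note: p53RE-bla HCT reporter cells with a stable beta-lactamase p53 reporter; series mostly up to about 83 µM; nearly all actives have a fitted effect of over 30% in size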)
# Summary of the method: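 Viability counter-read: CellTiter-Glo luminescence (30 min, room temperature) in the same p53RE-bla plates. These plates had been exposed to compounds for 16 h at 37 C.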
# [3] = qHTS assay for small molecules that induce genotoxicity in human embryonic kidney cells expressing luciferase-tagged ATAD5 - cell viability (AID 651634; calls by dose curve; note: nearly all actives have a fitted effect of over 25% in size)
# Summary of the method: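 HEK293T ATAD5-luc cells, 2,000/well; compound 15.5 hr, 37C/5% CO2; CellTiter-Fluor 30 min, 37C; fluorescence read.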
# [4] = qHTS assay for small molecule disruptors of the mitochondrial membrane potential (AID 720635); note: potency is the fitted concentration of half-maximal effect
# Summary of the method: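 Mitochondrial membrane potential tracked with Mito-MPS dye, red aggregates (ex 540/em 590 nm) against green monomers (ex 490/em 535 nm). Compound treatment 1 hr at 37C, dye 30 min in HepG2.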
# [5] = qHTS assay to test for compound auto fluorescence at 590 nm (red) in HepG2 cells (AID 720674)
# Summary of the method: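 We screened compounds on adherent HepG2 cells, incubating them for an hour at 37 C in 5% CO2 before reading emission at 590 nm under 540 nm excitation; values reflect equivalence to Rose Bengal sodium fluorescence.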
# [6] = qHTS assay to test for compound auto fluorescence at 535 nm (green) in HepG2 cells (AID 720675)
# [7] = qHTS assay to test for compound auto fluorescence at 460 nm (blue) in HEK293 cells (AID 720678)
# Summary of the method: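 Measured: blue fluorescence (Ex 405/Em 460 nm) of compound-treated HEK293 cells, incubated overnight at 37C with 5% CO2 and scaled to triamterene equivalents.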
# [8] = qHTS assay to test for compound auto fluorescence at 590 nm (red) in HEK293 cells (AID 720679)
# Summary of the method: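 Using HEK293 cells at 2,000 per well, the screen added 23 nL of each compound after cell attachment and incubated overnight (37C, 5% CO2). The plate reader then captured red-label fluorescence, Ex/Em 540/590nm.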
# [9] = qHTS assay for small molecule disruptors of the mitochondrial membrane potential - cell viability (AID 720634; calls by dose curve;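 note: human HepG2 liver cancer cells; series mostly up to about 83 µM; nearly all actives have a fitted effect of over 20% in size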)
# Summary of the method: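 Luminescence from CellTiter-Glo (ATP content) gave viability in HepG2 cells, read in the same wells as the MMP dye assay after 1 hr compound exposure at 37 C.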
SMILES,outcome [1],outcome [2],Potency [3],Potency [4],outcome [5],outcome [6],outcome [7],outcome [8],"fluorescence, relative to Rose Bengal [5]","fluorescence, % of fluorescein control [6]","fluorescence, % of triamterene [7]","fluorescence, % of fluorescent control [8]",outcome [9]
O=NN(CCCl)C(=O)NC1CCCCC1,inactive,inactive,inactive,inactive,inactive,inactive,inactive,inactive,–,–,–,–,–
CC1(C)CC(OC(=O)CCCCCCCCC(=O)OC2CC(C)(C)NC(C)(C)C2)CC(C)(C)N1,inactive,inactive,inactive,2.96 µM (active),–,–,–,–,0.031% [at 18.6 µM],-0.0628% [at 18.6 µM],-0.0282% [at 18.6 µM],0.252% [at 18.6 µM],–
CC(=O)C(C)O (configuration not stated),inactive,inactive,inactive,inactive,–,inactive,inactive,inactive,–,–,–,–,–
COc1cc2c(cc1OC)C(=O)C(CC1CCN(Cc3ccccc3)CC1)C2 (configuration not stated),inactive,inactive,inactive,inactive,inactive,inactive,inactive,inactive,–,–,–,–,–
COc1nc(N)nc2nc[nH]c12,inactive,inactive,inactive,–,inactive,inactive,inactive,inactive,–,–,–,–,inactive
CC(C)OC(=O)CCC(=O)OC(C)C,inactive,inactive,inactive,–,inactive,inactive,inactive,inactive,–,–,–,–,inactive
CCC(C)OC(C)CC (configuration not stated),inactive,inactive,inactive,inactive,inactive,inactive,inactive,inactive,–,–,–,–,–
O=C1CCC(=O)N1Cl,inactive,inactive,inactive,–,inactive,inactive,inactive,inactive,–,–,–,–,inactive
Cc1c(C(=O)c2c[nH]n(C)c2=O)ccc(S(C)(=O)=O)c1C1=NOCC1,inactive,inactive,inactive,–,inactive,inactive,inactive,inactive,–,–,–,–,inactive
Cc1ccc(N)cc1S(=O)(=O)O,inactive,inactive,inactive,–,inactive,inactive,inactive,inactive,–,–,–,–,inactive
C[C@H]1[C@@H](c2ccccc2)NC(=O)N1C,inactive,inactive,inactive,–,inactive,inactive,inactive,inactive,–,–,–,–,–
CCc1occc(=O)c1O,inactive,inactive,inactive,–,inactive,inactive,inactive,inactive,–,–,–,–,inactive
C=CCOC(=O)CCCCCC,inactive,inactive,inactive,–,inactive,inactive,inactive,inactive,–,–,–,–,inactive
CC(C)C1OCCN1CCOC(=O)NCCCCCCNC(=O)OCCN1CCOC1C(C)C (configuration not stated),inactive,inactive,inactive,–,inactive,inactive,inactive,inactive,–,–,–,–,inactive
O=C(Cl)c1ccccc1[N+](=O)[O-],inactive,inactive,inactive,inactive,–,inactive,inactive,inactive,–,–,–,–,–
CC(C)Cn1cnc2c1c(=O)n(C)c(=O)n2C,inactive,inactive,inactive,inactive,inactive,inactive,inactive,inactive,–,–,–,–,–
Cn1nnc2c(C(N)=O)ncn2c1=O,–,inactive,inactive,inactive,inactive,inactive,inactive,inactive,–,–,–,–,inactive
COc1c2occc2c(OC)c2c(=O)cc(C)oc12,inactive,–,inactive,–,–,–,–,–,0.0231% [at 18.6 µM],-0.275% [at 18.6 µM],0.0098% [at 18.6 µM],0.0103% [at 18.6 µM],inactive
CC(=O)CC(=O)OC(C)(C)C,inactive,–,inactive,inactive,inactive,inactive,inactive,inactive,–,–,–,–,inactive
CC1CC(=O)CC(C)(C)C1 (configuration not stated),–,inactive,inactive,–,inactive,inactive,inactive,inactive,–,–,–,–,inactive
N#Cc1ccccc1O,inactive,inactive,inactive,–,inactive,inactive,inactive,inactive,–,–,–,–,–
Cc1ccc2c(c1)C(=O)c1ccccc1C2=O,–,inactive,inactive,6.09 µM (active),–,inactive,inactive,inactive,–,–,–,–,–
CN(C)CCOC(=O)C(c1ccccc1)C1(O)CCCC1 (configuration not stated),inactive,–,inactive,inactive,inactive,inactive,inactive,inactive,–,–,–,–,–
CC(=O)Nc1ccc(OC(=O)c2ccccc2OC(C)=O)cc1,inactive,–,inactive,–,inactive,inactive,inactive,inactive,–,–,–,–,–
Cc1ccc(C)c([N+](=O)[O-])c1,–,inactive,inactive,inactive,–,inactive,inactive,inactive,–,–,–,–,inactive

SMILES,outcome [1],outcome [2],Potency [3],Potency [4],outcome [5],outcome [6],outcome [7],outcome [8],"fluorescence, relative to Rose Bengal [5]","fluorescence, % of fluorescein control [6]","fluorescence, % of triamterene [7]","fluorescence, % of fluorescent control [8]",outcome [9]
OCCN1CCOCC1,inactive,inactive,inactive,–,–,inactive,inactive,inactive,–,–,–,–,–
COC(=O)c1cc(Cl)cc(Cl)c1,–,–,inactive,–,inactive,inactive,inactive,inactive,–,–,–,–,inactive
CCCC(=O)OC/C=C(\C)CCC=C(C)C,inactive,inactive,inactive,–,inactive,inactive,inactive,inactive,–,–,–,–,–
CCC(C)C(=O)OCCc1ccccc1 (configuration not stated),–,inactive,inactive,inactive,inactive,inactive,inactive,inactive,–,–,–,–,inactive
CC(O)CC(C)O (configuration not stated),–,inactive,inactive,–,inactive,inactive,inactive,inactive,–,–,–,–,inactive
CCCC(=O)Nc1ccc(OCC(O)CNC(C)C)c(C(C)=O)c1 (configuration not stated),inactive,inactive,–,–,–,–,–,–,–,-0.0898% [at 18.6 µM],0.0234% [at 18.6 µM],-0.0649% [at 18.6 µM],inactive
CC1OCCC1=O (configuration not stated),–,inactive,inactive,inactive,inactive,inactive,inactive,inactive,–,–,–,–,inactive
C=C(C)[C@@H]1CC=C(C)C(=O)C1,inactive,inactive,inactive,–,–,inactive,inactive,inactive,–,–,–,–,–
O=C(O)CCCCCC(=O)O,–,inactive,inactive,inactive,inactive,inactive,inactive,inactive,–,–,–,–,inactive
C=CC(=O)OCC1CCCO1 (configuration not stated),–,inactive,inactive,–,inactive,inactive,inactive,inactive,–,–,–,–,inactive
CCO[Si](CC)(OCC)OCC,–,inactive,inactive,61.1 µM (active),inactive,inactive,inactive,inactive,–,–,–,–,inactive
C=CCN1C[C@H](C(=O)N(CCCN(C)C)C(=O)NCC)C[C@@H]2c3cccc4[nH]cc(c34)C[C@H]21,inactive,inactive,–,–,inactive,inactive,inactive,inactive,–,–,–,–,–
O/N=C/C=N/O,–,inactive,inactive,inactive,inactive,inactive,inactive,inactive,–,–,–,–,inactive
COc1ccc(CCO)cc1,–,inactive,inactive,–,inactive,inactive,inactive,inactive,–,–,–,–,–
Cc1ccnc(N)c1,–,inactive,inactive,inactive,inactive,inactive,inactive,inactive,–,–,–,–,inactive
Cc1cc(C)c(C(=O)O)c(C)c1,–,inactive,inactive,inactive,inactive,inactive,inactive,inactive,–,–,–,–,inactive
CCC(C)C(C)=O (configuration not stated),inactive,inactive,inactive,–,inactive,inactive,inactive,inactive,–,–,–,–,–
Fc1ccccc1,–,inactive,inactive,–,–,inactive,inactive,inactive,–,–,–,–,inactive
CC(C)NCC(O)c1ccc2ccccc2c1 (configuration not stated),–,inactive,inactive,inactive,inactive,inactive,inactive,inactive,–,–,–,–,–
COc1ccc2c(c1)c1c3n2CCN(C)C3=NCC1,–,–,inactive,inactive,–,inactive,inactive,inactive,–,–,–,–,inactive
C=CCCCCCCCC,–,inactive,inactive,–,inactive,inactive,inactive,inactive,–,–,–,–,inactive
CC1CCc2c(N3CCC(O)CC3)c(F)cc3c(=O)c(C(=O)O)cn1c23 (configuration not stated),–,inactive,inactive,–,inactive,inactive,inactive,inactive,–,–,–,–,inactive
OCC(O)CN1CCN(c2ccccc2)CC1 (configuration not stated),–,inactive,inactive,inactive,inactive,inactive,inactive,inactive,–,–,–,–,inactive
NCC1(Cc2noc(=O)[nH]2)CCCCC1,–,inactive,inactive,–,–,inactive,inactive,inactive,–,–,–,–,inactive
CC(C)[C@H]1CC[C@H](C)C[C@@H]1O,–,inactive,inactive,inactive,–,inactive,inactive,inactive,–,–,–,–,inactive
